# Test results as given in the supplement of paper PMC3334620.
# The full ranking holds about 33,000 sequences; the median of “E-score (-0.5 to 0.5)” is about -0.032, and the highest 2% start at about 0.36. This excerpt belongs to a sample that is enriched for the highest values.
# Biological target: T1, Sko1 (UniProt Q02100)
# T1 sequence: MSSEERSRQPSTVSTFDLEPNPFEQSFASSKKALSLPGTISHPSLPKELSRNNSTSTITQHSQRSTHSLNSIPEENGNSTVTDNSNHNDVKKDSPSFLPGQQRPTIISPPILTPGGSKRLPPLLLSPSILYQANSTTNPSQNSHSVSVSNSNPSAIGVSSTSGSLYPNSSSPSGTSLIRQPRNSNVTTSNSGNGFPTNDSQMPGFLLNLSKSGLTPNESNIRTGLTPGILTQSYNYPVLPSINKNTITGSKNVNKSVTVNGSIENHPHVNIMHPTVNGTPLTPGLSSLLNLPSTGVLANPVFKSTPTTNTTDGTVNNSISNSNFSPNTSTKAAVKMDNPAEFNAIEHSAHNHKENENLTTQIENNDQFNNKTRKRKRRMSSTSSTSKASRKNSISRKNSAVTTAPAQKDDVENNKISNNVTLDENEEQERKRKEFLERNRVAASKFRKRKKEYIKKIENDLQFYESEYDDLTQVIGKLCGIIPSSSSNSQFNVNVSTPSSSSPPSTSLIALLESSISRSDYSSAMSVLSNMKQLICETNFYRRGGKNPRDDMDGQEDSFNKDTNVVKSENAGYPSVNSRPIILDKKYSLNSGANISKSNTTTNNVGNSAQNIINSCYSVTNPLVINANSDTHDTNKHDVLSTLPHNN
# Assay: PBM E-score (8-mer binding enrichment) (E-score (-0.5 to 0.5)); higher = stronger / more preferred TF binding
# Conditions: protein concentration: 200 nM; construct: GST-full length
# How it was run: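 E-scores (a modified Wilcoxon-Mann-Whitney statistic) were assigned by the Universal PBM Analysis Suite to every ungapped eight-base word pooled with its reverse complement. The input came from universal all-10-mer Agilent arrays made double-stranded by primer extension and probed with GST-tagged yeast transcription factors at about 100-200 nM. Fluorescent anti-GST detected bound protein, and masliner normalised the scans.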
row,Sequence,PBM E-score
1,ATGACGCG,0.476
2,ACGCCACA,0.234
3,ATATGACA,0.243
4,GCACGTGC,0.296
5,GTACGGAC,-0.0428
6,GACAATCA,0.00255
7,ACGTATCA,0.438
8,AGAGATGG,-0.0345
9,CATCCCTC,-0.245
10,AAGAAGGT,-0.0729
11,CGTCACTC,0.418
12,ACAAGTTG,-0.041
13,GCGTATAC,0.365
14,GGCACGTA,0.395
15,GCCACGGA,-0.215
16,AAACGTGG,0.213
17,CTTACGCC,0.193
18,CGATGACG,0.482
19,CACTATAG,-0.00316
20,TACGCCTA,0.208
21,ACGTCGAT,0.432
22,TACACGTA,0.453

row,Sequence,PBM E-score
1,GCGCAATA,0.0795
2,GGTCATGA,0.111
3,AACATTCC,0.0401
4,AGCAGGGC,-0.225
5,ACGTAGGG,0.425
6,CCGTCAGC,-0.127
7,GCGTGTTA,0.114
8,AAAGTAAA,0.0553
9,ACCAACAA,0.147
10,CACTTACA,0.164
11,CCTTTTAC,-0.0204
12,GGGTGAAC,-0.114
13,CGAGCAAG,-0.129
14,ACGTTATA,0.426
15,AGATTTCG,0.114
16,GTCCAGTA,-0.0738
17,CCCACGTC,0.402
18,ACGTACCG,0.372
19,ATCGTCAT,0.469
20,CGTTATTA,0.303
21,TCTCGTCA,0.365
22,ACTACGGG,-0.221

row,Sequence,PBM E-score
1,AGCTTCCT,0.0027
2,CGTAACAG,0.374
3,CACTAGAA,0.023
4,GGCCCCTA,-0.188
5,CCGTACGA,0.0901
6,CGATGGGA,-0.0417
7,CACGAATA,0.265
8,GCAACCCC,-0.249
9,CCCGTAAA,-0.102
10,ACGTCTCC,0.322
11,AACACGTC,0.401
12,ACCGACGC,0.0727
13,ATTACGCC,0.338
14,GCTCGTGA,-0.116
15,ACTACGCC,-0.00632
16,AGGTACTC,-0.109
17,GTAATTAA,0.237
18,CGCATCAG,-0.0566
19,ATGATGTA,0.459
20,AAATACGC,0.315
21,ATATGCGC,0.0277
22,ATATGTCA,0.339

row,Sequence,PBM E-score
1,ACGGTAGG,-0.189
2,AGATGTAA,0.256
3,ACGTTTGG,0.296
4,CACGTTAC,0.305
5,CGTTATGA,0.267
6,GGTACGTA,0.454
7,ACGTGACC,0.292
8,ATAATGAG,0.114
9,GTACGCAA,0.399
10,TGTATTAA,0.182
11,CTCGTATC,0.0593
12,ATCAAGTA,0.0281
13,AGACGTTA,0.283
14,AATCATAC,0.253
15,ACCGGGTG,-0.224
16,ACCGTGCG,0.0174
17,ACGTCGTC,0.387
18,ATACGTAT,0.487
19,ATCACCAA,0.0298
20,GTCGAGAA,0.107
21,AGAATACG,0.304
22,GTAATGGA,0.402

row,Sequence,PBM E-score
1,CTGCCCGC,-0.0733
2,AGTACGTC,0.435
3,CGCCGTGC,-0.189
4,TGTCGTAA,0.412
5,AGTTGCCC,-0.107
6,CCTACGTA,0.477
7,AGTGACAT,0.361
8,CGCGAATA,0.0754
9,CACGCACG,0.204
10,AGGTGGTG,-0.0259
11,ACATCCGG,-0.227
12,ACGCGTAC,0.307
13,TATCATCA,0.272
14,ACCACGTG,0.362
15,GGCGCGAA,-0.151
16,AACTACGT,0.455
17,CTTCAGCA,-0.0157
18,ACTAAAGG,-0.0392
19,ACCCGAGC,-0.224
20,AGTGACGA,0.419
21,TACGTGAA,0.425
22,GTAGATTA,0.269
